PubChem BioAssay AID686978 (National Center for Advancing Translational Sciences (NCATS), 2013)
Where “and” joins values, the source holds several entries; their conditions need not be identical. Equal values may be shown once. About 64,000 (15%) of roughly 420,000 compounds were called active. Not shown: some 27% with an inconclusive outcome. These entries were drawn from the full list. Unmarked numbers belong to inactive results. The call rests on the fitted dose curve; in most records, active means well fitted inhibition curve with a large enough effect; inconclusive means small, poorly fitted or top-dose-only effect; inactive means flat fitted curve, though single readings scatter.

assay: qHTS for Inhibitors of human tyrosyl-DNA phosphodiesterase 1 (TDP1): qHTS in cells in absence of CPT; conditions: DT40 Tdp1-/- hTDP1 cells, no CPT, ATP luminescence, 48 h; activity change, negative = growth inhibition: at 46.2 µM (top of the series); further: nearly all actives have a fitted effect of over 55% in size
Method in brief: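 DT40 Tdp1-/-;hTDP1 cells, no CPT (DMSO vehicle only), 400 cells/well; compounds pin-transferred; ≥48 hr, 37 °C; CellTiter-Glo 30 min RT dark, luminescence read.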
On the % scale 0 is the no-effect control and ±100 the full control effect; potency means the concentration at half of the fitted maximal effect.

Compound	activity change, negative = growth inhibition [%]	Potency
COC(=O)c1ccc(COc2cc([N+](=O)[O-])cc3cccnc23)cc1	10.4	–
COc1ccccc1NC(=O)CCSc1nnc(-c2ccc(O)cc2)o1	–	inactive
C[C@@H]1CN([C@@H](C)CO)S(=O)(=O)c2ccc(-c3ccc(C(=O)N(C)C)cc3)cc2O[C@@H]1CN(C)Cc1ccccc1C(=O)O	10.6	–
Cc1ccc(C(=O)NCC(=O)OCC(=O)Nc2cccc(S(=O)(=O)N3CCCC3)c2)cc1C	11.6	–
Cc1nn2cc(-c3ccc(Cl)cc3)cnc2c1Br	-22.4	–
COC(=O)CC1=NN(c2ccccc2)C(=O)C1	1.46	–
C=CCOC(=O)C1=C(C)OC(N)=C(C#N)C1c1ccc(F)cc1 (configuration not stated)	–	29.1 µM (active)
CC(C)c1ccc(Nc2nnc(SCC(=O)c3nnc(-c4ccccc4)o3)s2)cc1	–	11.6 µM (active)
CCOc1ccccc1NC(=S)C(=C([O-])c1ccc2c(c1)OCCO2)[n+]1ccc(CC)cc1	–	18.4 µM (active)
CCCNC(=O)c1cc2c(c(-c3cccc(-c4ccc(C#N)cc4)c3)n1)[C@@H](CCO)N(C(=O)CC)C2	–	18.4 µM (active)
O=C(c1cc2ccccc2o1)N1CCN(S(=O)(=O)c2ccc(Cl)s2)CC1	–	14.6 µM (active)
COc1cccc(-n2c(N)cc(=O)nc2SCC(=O)Nc2cc(C)on2)c1	-20.8	–
CC1=C(C)CC(C(=O)NNC(=O)c2csc3c2CCC(C(C)(C)C)C3)C(C(=O)O)C1 (configuration not stated)	2.16	–
CCCCCCCCN1C(=O)[C@H](CC(=O)NCc2cccc3ccccc23)C[C@@]2(C(=O)OC)CCCCC=C12	–	20.6 µM (active)
O=C(NCCc1ccccn1)c1nc(Cn2cc([N+](=O)[O-])cn2)no1	3.68	–
CC(Sc1nc(-c2ccccc2)cc(C(F)(F)F)n1)C(=O)Nc1ccc2c(c1)OCO2 (configuration not stated)	-17.8	–
CN(C)c1cccc(C(=O)N2CCC(n3nccc3NC(=O)C3CCOC3)CC2)c1 (configuration not stated)	1.6	–
Cc1ccccc1CCN(CC(=O)NC1CCCCC1)C(=O)c1csnn1	-27.2	–
N#Cc1cccc(OC(=O)c2ccc3c(=O)n4c(nc3c2)CCC4)c1	-17.1	–
CC(C)(C)C(=O)COC(=O)c1cc(S(=O)(=O)N2CCCCC2)ccc1N1CCOCC1	-3.08	–
CC(C)C(=O)N1c2ccccc2NC2=C(C(=O)CCC2)C1c1ccc(N(C)C)cc1 (configuration not stated)	-9.38	–
O=[N+]([O-])c1ccccc1/C=C/CN1CCC(O)CC1	10.5	–

Compound	activity change, negative = growth inhibition [%]	Potency
Cc1cc(C(=O)CSc2nc(N)cc(=O)[nH]2)c(C)n1CCc1ccc(Cl)cc1	–	16.4 µM (active)
O=C(CN1CCN(c2ccc(O)cc2)CC1)Nc1cc(S(=O)(=O)N2CCOCC2)ccc1Cl	–	13 µM (active)
COc1ccc(CNC(=O)CSc2n[nH]c(N)n2)cc1OC	-13.1	–
Cc1cc(-c2n[nH]c(=S)n2/N=C/c2ccco2)n[nH]1	13.9	–
CCOc1ccc(-n2c(SCC(=O)NCc3ccccc3)nc3n[nH]c(C)c3c2=N)cc1	–	7.31 µM (active)
CCOCCCNC(=O)c1cn(CC(C)C)c(=O)c2c1c1ccccc1n2C	-21.2	–
O=C1c2ccccc2C(Nc2ccc3c(c2)OCCO3)N1Cc1ccco1 (configuration not stated)	–	14.6 µM (active)
Oc1cccc(CCc2ccccn2)c1	-0.0969	–
O=C(O)CSc1c2c(nc3cc(C(=O)Nc4cccc(C(F)(F)F)c4)ccc13)CCCC2	-1.66	–
CCC(=O)c1cc2c(cc1NC(=O)c1cccs1)OCCO2	-22.5	–
COc1cccc2cc(C(=O)N3CCN(C(=O)c4ccccc4)CC3)c(=O)oc12	4.28	–
Cc1ccccc1-c1ccc(Nc2ccc(C(=O)N3CCOCC3)cc2)nn1	-17.6	–
COC(=O)c1cc(NC(=O)CN2CCC(C(N)=O)(N3CCCCC3)CC2)cc(C(=O)OC)c1	-10.4	–
N#CC(Cc1cc2ccccc2n1S(=O)(=O)c1ccccc1)OCc1ccccc1 (configuration not stated)	-27.1	–
O=C(CSc1nc2ccccc2s1)Nc1ccc(C(=O)O)cc1	22	–
COc1cccc(C(=O)Nc2ccc(N3CCCC3)cc2)c1	–	8.2 µM (active)
CC(=O)c1cccc(NC(=O)CN2C(=O)c3cccnc3Oc3ccc(Cl)cc32)c1	–	13 µM (active)
Cc1ccccc1NC(=O)c1cc2c([nH]c1=O)CC(C)(C)CC2=O	1.54	–
CCn1c(SCC(=O)N(C)C2CCS(=O)(=O)C2)nnc1-c1cccs1 (configuration not stated)	9.93	–
O=C(NC1CC(=O)N(c2ccccc2)C1)c1ccco1 (configuration not stated)	2.8	–
Cc1ccccc1S(=O)(=O)NC(=O)C1(C)CCN1C(=O)C1(c2ccc(Cl)cc2)CC1 (configuration not stated)	-13.5	–
COc1ccc(OC)c(C(=O)CSc2nnc(-c3cccs3)o2)c1	-23.3	–

Compound	activity change, negative = growth inhibition [%]	Potency
Cc1c(NC(=O)CSc2cccc3cccnc23)c(=O)n(-c2ccccc2)n1C	–	23.1 µM (active)
CCOC(=O)N1CCC(N2CCOc3ccc(CN4CCC(O)(c5cccnc5)CC4)cc3C2)CC1	-21.8	–
COc1ccc(-c2cc(=O)oc3cc(OCC(=O)N(C)C4CCS(=O)(=O)C4)ccc23)cc1 (configuration not stated)	-0.332	–
Cc1cc(C)n(-c2ccc(NC(=O)C3CCCCN3C(=O)c3cccs3)cc2)n1 (configuration not stated)	-24.6	–
COc1cc(/C=N\NC(=O)CNC(=O)c2cccc([N+](=O)[O-])c2)ccc1O	-0.0452	–
O=C1CSC(c2cccc(F)c2)N1c1ccc(O)cc1 (configuration not stated)	-4.22	–
COc1ccc(NC(=O)N(C)C[C@H]2Oc3ncc(C#C[C@@H](C)O)cc3C(=O)N([C@H](C)CO)C[C@H]2C)cc1	5.91	–
CC(=O)c1ccc(-c2cnc3c(NC=O)cc(-c4cccc(NS(C)(=O)=O)c4)cn23)cc1	–	20.6 µM (active)
COc1cccc(-n2ccn(CC(=O)NCc3ccc(C)cc3)c(=O)c2=O)c1	-24	–
COc1ccc(-c2nn(CC(=O)NC3CCCC3)c3c2cnc2ccc(F)cc23)cc1	-10.7	–
CCOC(=O)C1=C(CSc2nccn2C)NC(=O)NC1c1ccc(OC)cc1 (configuration not stated)	-27.7	–
Cn1c(=O)c(CCc2ccccc2)nc2cnc(Nc3ccccc3)nc21	14.5	–
Cn1nnnc1SCC(=O)Nc1nc2ccccc2s1	-4.07	–
CC1(C)CC(=O)C=C(c2cccc3c2Oc2ccccc2S3)C1	-28	–
O=C(NCCN1CCOCC1)c1cnn(-c2nccc(-c3cccs3)n2)c1C1CC1	-8	–
C=C(C)Cn1c(N2CCN(CC)CC2)nc2c1c(=O)[nH]c(=O)n2C	-6.62	–
CCNC(=O)N1CCN(S(=O)(=O)c2ccc3c(c2)OCCCO3)CC1	-11.4	–
CN(CCC(=O)Nc1cc(S(=O)(=O)N(C)C)ccc1Cl)CC(=O)Nc1ccc(F)cc1	-29.5	–
COc1ccc2c(C)cc(SCC(=O)NCC3CCCO3)nc2c1 (configuration not stated)	1.68	–
COC(=O)c1cccc(N(C(=O)CNC(=O)c2cccs2)C(C(=O)NCC2CCCO2)c2ccc(OC)c(OC)c2)c1 (configuration not stated)	-19.2	–
O=C(Nc1ccc(CN2CCOCC2)cc1)c1cc(Cl)ccc1Cl	-0.347	–
CCN(Cc1ccccc1)Cc1c(O)ccc2c(=O)c(-c3ccc(Cl)cc3Cl)coc12	6.31	–

Compound	activity change, negative = growth inhibition [%]	Potency
CC(=O)c1c(C)[nH]c(C(=O)NCc2ccc(C)cc2)c1C	-28.4	–
CNc1nc2c(C)cccn2c(=O)c1C=Nc1ccc(OC)cc1	8.41	–
CC(=O)Nc1ccc(NC(=O)COc2ccc(-c3ccccc3)cc2)cc1	-0.864	–
O=C(CNS(=O)(=O)c1ccc2ccccc2c1)Nc1ccc(F)c(F)c1F	-28.9	–
COCCNC(=O)c1ccc2nc(Cc3ccc(OC)c(OC)c3)oc2c1	0.0783	–
CO[C@@H]1[C@@H](OC(N)=O)[C@@H](O)C(Oc2ccc3c(O)c(NC(=O)c4ccc(O)c(CC=C(C)C)c4)c(=O)oc3c2C)OC1(C)C (some centres not stated)	-4.77	–
NNC(=O)C1CCCn2c1nc1sc3c(c1c2=O)CCCC3 (configuration not stated)	2.25	–
CC(C)(C)C(=O)c1c(N)[nH]c(C(=O)c2ccccc2)c1-c1ccc(F)cc1	-27	–
CCOC(=O)N1CCC(NC(=O)Cn2cc3c(n2)CCCCC3)CC1	–	inactive
COc1ccc(-c2csc(C(O)c3cccc(Cl)c3)n2)cn1 (configuration not stated)	–	20.6 µM (active)
CCc1cc2c(N3CCN(c4nnc(CC)s4)CC3)ncnc2s1	–	8.2 µM (active)
CC(=O)c1ccc(OCC(=O)N(C)C2CCS(=O)(=O)C2)cc1 (configuration not stated)	-0.124	–
Cc1ccc(NC(=O)COC(=O)C2CC2)cc1S(=O)(=O)N1CCOCC1	0.794	–
Cc1ccc(/C=C/C(=O)OCC(=O)NCc2ccc(Cl)cc2)o1	8.3	–
COc1ccc(CN2CCOC2=O)cc1OC	-1.9	–
O=c1c2ccccc2nc2n1C(CSCc1cccc(C(F)(F)F)c1)CS2 (configuration not stated)	–	3.66 µM (active)
CCOC(=O)c1cccc(NC(=O)CN2C(=O)C3CC=CCC3C2=O)c1 (configuration not stated)	-23.4	–
Cc1cccc(C)c1Nc1c(-c2ccccc2O)nc2ncccn12	–	18.4 µM (active) and 23.1 µM (active)
O=C(COC(=O)c1cccnc1Cl)NC(=O)NC1CCCCC1	-9.72	–
CC1(C)Oc2ccc3ccc(=O)oc3c2/C(=C/NCCO)C1=O	-13.1	–
O=C1CCC(=O)N1CCC(=O)N(C(=O)NC1CCCCC1)C1CCCCC1	-19.6	–
CCCCC(=O)N/N=C(\C)CC(=O)Nc1cc(Cl)ccc1OC	4.59	–

Compound	activity change, negative = growth inhibition [%]	Potency
CC1(C)CCc2nc(SCc3ccccc3)c(C#N)cc2C1	-1.89	–
CCS(=O)(=O)N1CCC(C(=O)N2CCN(c3ccccc3)CC2)CC1	-3.39	–
CCOC(=O)C1CCN(c2c(Nc3cc(C)cc(C)c3)c(=O)c2=O)CC1	–	16.4 µM (active)
COc1cc(C(=O)NCCOC(=O)c2cccc(N(C)C)c2)cc(OC)c1OC	-26.7	–
C[C@H]1CN([C@@H](C)CO)S(=O)(=O)c2ccc(Br)cc2O[C@H]1CN(C)C(=O)c1cnccn1	-0.338	–
S=c1[nH]nc(CSCc2ccc(Cl)cc2Cl)n1-c1ccccc1	–	15.8 µM (active)
C[N+]1(CC(=O)c2cccs2)CCOCC1	-7.74	–
CC(=O)N(Cc1cc(=O)[nH]c2ccccc12)c1ccc(C)cc1C	-4.22	–
CNC(=O)c1nnc(Cc2ccc(Cl)cc2)o1	-2.66	–
CCc1ccc(NC(=O)CN2C(=O)COc3ccc(S(=O)(=O)N4CCCC4)cc32)cc1	-28.2	–
CCCc1cc(=O)[nH]c(SCc2cc(=O)oc3c(C)c(C)ccc23)n1	-12.2	–
O=C(COC(=O)c1n[nH]c2ccccc12)Nc1ccccc1Br	-17.5	–
COc1cc(Cl)c(C)cc1Nc1nnc(-n2nc(C)cc2C)c2ccccc12	-24	–
O=C(NC1CCCCC1)C1c2ccccc2C(=O)N1Cc1ccco1 (configuration not stated)	3.48	–
Cc1ccc(-c2cccc([C@H]3[C@@H]4C=CC[C@@H](C)[C@@H]4C(=O)N3Cc3ccccc3)c2)cc1	–	20.6 µM (active)
CCc1ccc(NC(=O)c2ccc(Cn3cc([N+](=O)[O-])cn3)cc2)cc1	-14.7	–
C=CCNC(=O)c1ccccc1NC(=O)c1ccc(Cl)c(S(=O)(=O)Nc2cccc(C)c2C)c1	–	16.4 µM (active)
C=CCn1c(SCc2c(C)noc2C)nc2sc3c(c2c1=O)CCC(C)C3 (configuration not stated)	–	16.4 µM (active)
CN(C)S(=O)(=O)c1ccc(N2CCCC2=O)c([N+](=O)[O-])c1	-4.6	–
